# From PubChem BioAssay
# In the library only some 3.6% were active in any assay of this set; here they are far more common.
# MazEF act: activators of E. coli MazEF toxin-antitoxin RNase, primary screen, biochemical, fluorescence, uHTS. AID 504720, 2011. hit rate 0.32% among 350,000. activation, % at 20 µM. Endoribonuclease toxin MazF (Escherichia coli (strain K12)), P0AE70. FAM/BHQ RNA-DNA oligo cleavage fluorescence, 5 h; in the data active means activation above about 50%
# BoNT A protease: BoNT/A light chain protease inhibitors, primary screen, biochemical, flow cytometry, MLPCN library; multiplex microsphere protease substrate cleavage; inhibition, % at 10 µM; hit rate 0.17% among 360,000; AID 588499, 2011; further: plate controls were buffer without enzyme for full effect and enzyme alone for no effect
# Anthrax LF inh2: Bacillus anthracis LF protease inhibitors, primary screen, biochemical, multiplex microsphere, MLPCN library | multiplex microsphere protease cleavage assay | inhibition, % at 10 µM | hit rate 0.12% among 360,000; further: plate controls were buffer without enzyme for full effect and enzyme alone for no effect
# BoNT F protease: BoNT/F light chain protease inhibitors, primary screen, biochemical, flow cytometry, MLPCN library. Botulinum neurotoxin type F light chain protease (Clostridium botulinum). Multiplex microsphere protease cleavage assay. inhibition, % at 10 µM. hit rate 0.22% among 360,000. AID 588497, 2011; in the data active means inhibition above about 35%, passing the limit was not always enough; inconclusive means no clear call, values can overlap the other calls; further: plate controls were buffer without enzyme for full effect and enzyme alone for no effect
# Bead autofluor: flagged as autofluorescent in microsphere protease counterscreen; hit rate 3.1% among 360,000; compound autofluorescence counterscreen, microsphere flow cytometry; hits give high values; fluorescence intensity (concentration not given with the values); AID 624483; in the data active means fluorescence intensity above about 16000; inconclusive means no clear call, values can overlap the other calls
# * hit, by the source's call; ? = inconclusive; nt = no result shown. Unless noted, no stated cut-off is given here; in the data, active means inhibition above about 30%; inconclusive means no clear call, values can overlap the other calls; inactive means below that.
SMILES,MazEF act,BoNT A protease,Anthrax LF inh2,BoNT F protease,Bead autofluor
CCc1c(C)nc2ncnn2c1NCCc1ccc(OC)c(OC)c1,-2,4,-1,4,18500*
NC(=O)Nc1ccc(C(=O)OCC(=O)c2c[nH]c3ccccc23)cc1,0,-1,-2,-11,3902
Cc1nc(N)sc1-c1nnc(SCC(=O)Nc2ccccc2C(F)(F)F)n1C,4,-2,-1,-4,22790*
Cc1cccc2c1OCC/C2=N\NC(=O)COc1ccccc1,1,-2,0,-1,20669*
O=C1c2ccccc2S(=O)(=O)N1CC(O)COc1ccc(Br)cc1 (configuration not stated),-3,2,-1,5,16210*
CC12CC3(C)CC(C)(C1)CC(C(=O)NC1=NCCS1)(C2)C3,-8,?,-3,-18,23810*
O=C1C(c2ccccc2)c2ccccc2N1Cc1ccccc1 (configuration not stated),-6,0,-2,-2,3245
O=C(/C=C/c1ccc([N+](=O)[O-])cc1)Nc1ncc([N+](=O)[O-])s1,-15,1,3,-6,4373
CCC(C)NC(=O)c1ccccc1C(=O)NC(C)CC (configuration not stated),-4,-4,-3,-6,24599*
COCC(C)NC(C(=O)Nc1ccc(C)c(Cl)c1)c1ccccc1 (configuration not stated),2,?,-3,1,21763*
COC(=O)c1ccc(NC(=O)c2ccccc2SC)cc1,8,-3,-2,-2,16827*
CC(OC(=O)CC1CCCCC1)C(=O)Nc1ccc(S(N)(=O)=O)cc1 (configuration not stated),1,-1,-4,-5,7455
CC(C)(C)Nc1nc(SCc2ccccc2)nc(N2CCOCC2)n1,-10,?,-5,-7,23358*
CCCCC(=O)N1CCCC(C(=O)OCC)C1 (configuration not stated),2,-1,-1,0,22655*
COc1cc(S(=O)(=O)N2CCN(Cc3ccccc3)CC2)ccc1Br,2,0,0,-2,3796
CCNC(=O)n1nccc1C(C)Oc1ccc(Cl)cc1 (configuration not stated),2,0,-2,-2,21790*
Cc1ccc2cc(C(c3nnnn3C3CCCC3)N3CCOCC3)c(=O)[nH]c2c1C (configuration not stated),6,1,14,3,9655
CC1C(=O)N(Cc2cn(CCC3OCCO3)nn2)CCS(=O)(=O)N1Cc1ccc(-c2ccccc2)cc1 (configuration not stated),5,0,-6,-1,3581
O=C(CCS(=O)(=O)Cc1ccccc1)N1CCc2ccccc2C1,-5,4,-5,2,21963*
OC[C@@H]1CN(Cc2ccco2)C[C@H](n2cnc3c(NCc4ccncc4)ncnc32)O1,nt,0,-2,8,3709
Cc1c(C(=O)NCc2cccc([N+](=O)[O-])c2)sc(=O)n1Cc1ccccc1F,nt,0,-5,-1,5726
Oc1ccc(CCNc2c3ccccc3nc3ccccc23)cc1O,14,-2,-18,-33,4178
C=CCn1c(Cc2cccs2)nnc1SCC(=O)Nc1ccc(OC)cc1,5,0,-2,0,16196*
Cn1ncc(Br)c1C(=O)Nc1c(F)c(F)cc(F)c1F,-5,?,-1,-1,21682*
COc1ccc(S(=O)(=O)NC(=O)C2(C)CCN2C(=O)Cc2cccc3ccccc23)cc1 (configuration not stated),nt,-1,2,-7,3863
SMILES,MazEF act,BoNT A protease,Anthrax LF inh2,BoNT F protease,Bead autofluor
N#CC1=C(N)Oc2n[nH]c(-c3ccccc3)c2C1c1cccnc1 (configuration not stated),2,0,-1,-7,4132
Cc1cc(NC(=O)C2(C)CCN2C(C)C)c2ccccc2n1 (configuration not stated),nt,0,2,7,3015
COc1cccc(NC(=O)C2CCC2)c1,-7,0,-4,-5,3604
O=[N+]([O-])c1ccc(/C=N\NS(=O)(=O)c2ccc(F)cc2)o1,1,1,1,5,4421
COc1ccc(C(=O)OCCN=C2NS(=O)(=O)c3ccccc32)cc1OC,-2,7,2,7,21489*
C=CCOc1ccc(/C=C/C(=O)OCC(=O)NNC(=O)c2ccccc2F)cc1,-7,0,-1,-5,3682
